Rows were chosen to be rich in hits. Some 6.1% of all compounds tested hit in one or more screens of this group.
D3 ag – D3 dopamine receptor (human) agonism. P35462. max activation, %. 410,000 compounds, 0.58% hits. D3R DiscoveRx beta-arrestin cells, luminescence, 90 min. AID 652048; in the data active = max activation above about 30%; note: 0% is about no effect
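Agonist-mode cell screen: cells plated at 1500/well and incubated overnight at 37 °C, then exposed to library compounds for 90 min at 37 °C. Detection reagent was added for 30–60 min at room temperature, and luminescence was read.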
D1 ag – agonists of human D1 dopamine receptor; HEK293 T-REx D1 cells, calcium flux, agonist mode; activation, % at 2 µM; 360,000 compounds, 1% hits; AID 504660; in the data active = activation above about 30%; note: 0% is about no effect
Target sequence (P21728 whole entry, looked up): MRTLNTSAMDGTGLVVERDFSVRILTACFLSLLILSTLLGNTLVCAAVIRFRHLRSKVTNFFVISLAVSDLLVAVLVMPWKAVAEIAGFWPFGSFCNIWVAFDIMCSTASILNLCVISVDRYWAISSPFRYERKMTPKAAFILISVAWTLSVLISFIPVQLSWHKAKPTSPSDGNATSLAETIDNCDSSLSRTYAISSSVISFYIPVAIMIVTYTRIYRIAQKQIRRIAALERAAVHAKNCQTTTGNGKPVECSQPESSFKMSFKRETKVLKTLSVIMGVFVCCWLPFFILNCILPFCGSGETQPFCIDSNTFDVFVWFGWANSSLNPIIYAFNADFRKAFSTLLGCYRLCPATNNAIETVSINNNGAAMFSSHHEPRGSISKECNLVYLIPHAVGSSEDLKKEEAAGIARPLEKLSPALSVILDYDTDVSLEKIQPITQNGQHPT
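Inducible HEK293 T-REx D1 cells, force-coupled to calcium signalling, were plated at 4000 cells/well with tetracycline and held overnight at 30 C. After no-wash calcium dye loading, compound-evoked calcium rise over 180 s flagged agonists.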
D1 potentiator – human D1 dopamine receptor positive modulation; P21728; HEK293 TREx D1 cells, calcium flux, dopamine EC20 potentiation; potentiation, % at 10 µM; 360,000 compounds, 0.036% hits; AID 504651; in the data active = potentiation above about 30%; note: 0% is about no effect
D1 antag – human D1 dopamine receptor antagonism | HEK293 TREx D1 cells, calcium flux, dopamine EC80; active compounds read low | P21728 | activity change, negative = inhibition, % at 10 µM | 360,000 compounds, 3.2% hits; in the data active = activity change below about -30%; note: % is set by controls: 0 for no effect and ±100 for the full control effect
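Inducible Hek293 Trex D1 cells (tetracycline, overnight, 30 C). Calcium dye 30–90 min RT. Antagonist mode: EC80 dopamine added after 180 s compound read.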
DRD3 antagonist – blocks the human D3 dopamine receptor; P35462; D3R cells, DiscoveRx beta-arrestin luminescence, antagonist mode; active compounds read low; max response, negative = inhibition, %; 360,000 compounds, 2.5% hits; AID 652054; in the data active = max response below about -50%; inconclusive = no clear call, values can overlap the other calls; note: % is set by controls: 0 for no effect and ±100 for the full control effect
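Cells plated overnight at 1500 cells/well, then exposed to library compounds with dopamine controls for 90 minutes at 37 degrees C. DiscoveRx reagent added for 30–60 minutes at room temperature; luminescence read, quantitative HTS format.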
An asterisk follows results filed as active.

How did O=C(CN1CCCCC1)c1c[nH]c2ccccc12 do in these assays?
D3 ag: 0; D1 ag: 9; D1 potentiator: 2; D1 antag: 1; DRD3 antagonist: 7

Results for CCc1ccc(OC(=O)c2sc3ncn(Cc4cccc(F)c4)c(=O)c3c2C)cc1 ?
D3 ag: -11; D1 ag: 5; D1 potentiator: -6; D1 antag: -7

What do the screens show for `CCc1ccccc1NC(=O)CN1CCCN(Cc2cc(C)ccc2C)S1(=O)=O`?
D3 ag: 7; D1 ag: 33*; D1 potentiator: 5; D1 antag: -11

How did COc1ccc(/C=C2\SC(N)=NC2=O)cc1Br do in these assays?
D3 ag: 0; D1 ag: 0; D1 potentiator: -5; D1 antag: -17; DRD3 antagonist: -6

What do the screens show for `Cc1ccc(S(=O)(=O)NC2=C(N3CCN(Cc4ccccc4)CC3)C(=O)c3ccccc3C2=O)cc1`?
D3 ag: -35; D1 ag: -1; D1 potentiator: -5; D1 antag: -3; DRD3 antagonist: -60*

Results for COc1ccc(C(NC(=O)C2CCN(CCOc3ccc(Cl)cc3Cl)CC2)c2cccs2)cc1 (stereo unspecified) ?
D3 ag: 61*; DRD3 antagonist: 255

How did CC(C)C(=O)N1c2nc(-c3ccco3)nn2C2(CCCCC2)[C@@H]2CCCC[C@@H]21 do in these assays?
D3 ag: 7; D1 ag: 2; D1 potentiator: 0; D1 antag: -2

What do the screens show for `CCCCOCc1cc(CN2CCN(c3cccc(Cl)c3)CC2)c(O)c2ncccc12`?
D3 ag: -12; D1 ag: 0; D1 potentiator: -1; D1 antag: 1

What do the screens show for `O=C(Nc1nnc(SCc2ccc(F)cc2)s1)c1ccc2c(c1)C(=O)N(c1ccccc1Cl)C2=O`?
D3 ag: 53*; D1 ag: 1; D1 potentiator: -5; DRD3 antagonist: 49

What do the screens show for `NNC(=O)C1C(O)CCC2CN3CCc4c([nH]c5ccccc45)C3CC21` (stereo unspecified)?
D3 ag: -14; DRD3 antagonist: inconclusive

Results for COc1ccc2ccccc2c1CN1CCN(C(=O)c2ccccc2)CC1 ?
D3 ag: -16; D1 ag: 1; D1 potentiator: -4; D1 antag: 15; DRD3 antagonist: inconclusive

Results for Cc1cccc(NC(=O)C2CCN(c3nccc(C)n3)CC2)c1 ?
D3 ag: 1; D1 ag: 2; D1 potentiator: -9; D1 antag: -35*; DRD3 antagonist: -11

What do the screens show for `COc1ccc(C2/C(=C(/O)c3ccc(Cl)cc3)C(=O)C(=O)N2CCN2CCOCC2)c(OC)c1` (stereo unspecified)?
D3 ag: 1; D1 ag: 3; D1 potentiator: -4; D1 antag: 1; DRD3 antagonist: 0

Results for CCCCNC(=S)Nc1ccc(C(F)(F)F)cc1 ?
D3 ag: -4; D1 ag: 22; D1 potentiator: -6; D1 antag: -33*; DRD3 antagonist: 19

How did CCCCn1c(/C=C/c2ccco2)nc2ccccc21 do in these assays?
D3 ag: 4; D1 ag: 30*; D1 potentiator: -5; D1 antag: -5; DRD3 antagonist: 27

How did CCCCOP(=O)(OCCCC)C(O)c1ccc(N(C)C)cc1 (stereo unspecified) do in these assays?
D3 ag: -4; D1 ag: 4; D1 potentiator: -11; D1 antag: -37*; DRD3 antagonist: 13

What do the screens show for `Cc1cc(C(=O)Nc2ccc(Nc3ccccc3)cc2)ccc1[N+](=O)[O-]`?
D3 ag: 0; D1 ag: 0; D1 potentiator: -18; D1 antag: 5; DRD3 antagonist: 10

What do the screens show for `O=C(NCc1ccccc1C(F)(F)F)c1cccc2c1C(=O)c1ccc(N3CCC(N4CCCCC4)CC3)cc1S2(=O)=O`?
D3 ag: 6; DRD3 antagonist: 12

Results for N#Cc1cccc(C#N)c1Oc1ccc(S(=O)(=O)Nc2ccc(Cl)cc2)cc1 ?
D3 ag: -8; D1 ag: 12; D1 potentiator: -4; D1 antag: -38*; DRD3 antagonist: -16

What do the screens show for `CC(c1ccccc1)C1CC(=O)N(CC(=O)O)C1=O` (stereo unspecified)?
D3 ag: 6; D1 ag: 6; D1 potentiator: -7; D1 antag: -32*; DRD3 antagonist: 8

How did CC1CCc2c(sc3nnn(CC(=O)Nc4ccccc4Cl)c(=O)c23)C1 (stereo unspecified) do in these assays?
D3 ag: -2; D1 ag: 0; D1 potentiator: -4; D1 antag: -19

What do the screens show for `COc1ccc(Cl)cc1-c1cc(C(=O)NCc2ccccc2)[nH]n1`?
D3 ag: -23; DRD3 antagonist: -59*

What do the screens show for `COc1cc2[nH]c(=O)n(CCC(=O)N3CCN(c4ccc(Cl)cc4)CC3)c(=O)c2cc1OC`?
D3 ag: -18; D1 ag: 2; D1 potentiator: 0; D1 antag: -3

How did Cn1cc(CC(=O)NCCCN2CCOCC2)c2ccccc21 do in these assays?
D3 ag: 10; D1 ag: 3; D1 potentiator: -4; D1 antag: 9; DRD3 antagonist: 3

What do the screens show for `Cc1ccc(NC2CC(=O)N(c3cccc([N+](=O)[O-])c3)C2=O)cc1` (stereo unspecified)?
D3 ag: 2; D1 ag: 2; D1 potentiator: -5; D1 antag: -9; DRD3 antagonist: 5

What do the screens show for `NC(=O)NC(CC(=O)NCCc1ccc(S(N)(=O)=O)cc1)c1ccc(Cl)cc1` (stereo unspecified)?
D3 ag: -1; D1 ag: 0; D1 potentiator: -1; D1 antag: -3; DRD3 antagonist: 4

What do the screens show for `Cc1ccc(C(=O)Nc2nc(-c3ccc(F)cc3)cs2)o1`?
D3 ag: -3; D1 ag: 2; D1 potentiator: -6; D1 antag: -48*; DRD3 antagonist: 15

Results for O=C(NCCN1CCOCC1)c1ccc(Cl)cc1 ?
D3 ag: -71; D1 ag: -1; D1 potentiator: 6; D1 antag: 8; DRD3 antagonist: -69*

Results for COc1ccccc1CNCc1cc(Br)ccc1OC ?
D3 ag: -9; D1 ag: 37*; D1 potentiator: -3; D1 antag: -1; DRD3 antagonist: -3

What do the screens show for `COc1ccc(C(=O)NC2CC3CCCC(C2)N3CC(C)C)cc1` (stereo unspecified)?
D3 ag: -6; D1 ag: 4; D1 potentiator: -12; D1 antag: 5; DRD3 antagonist: 2

How did CCc1ccc(NS(=O)(=O)c2[nH]ncc2C(=O)OC)cc1 do in these assays?
D3 ag: 11; D1 ag: 0; D1 potentiator: 0; D1 antag: -38*

Assay outcomes: PubChem BioAssay, National Center for Advancing Translational Sciences (NCATS)
